Source: publication PMC7862700, “An all-to-all approach to the identification of sequence-specific readers for epigenetic DNA modifications on cytosine”

What was measured:
Experiment in all cases: DAPPL (digital affinity profiling via proximity ligation, sequencing); 10 mM Tris-HCl pH 7.5, 50 mM NaCl, 1 mM DTT, 4% glycerol, room temperature, 30 min; GST-TFs on glutathione beads, 16-mer random dsDNA library, 0.1% formaldehyde crosslink after washing; high values mean tight binding
Conditions in all cases: protein: recombinant; tags: N-terminal GST; dsDNA, one strand shown
FEV = molecular target: T1, FEV (Homo sapiens, UniProt Q99581 1-238)
T1 sequence: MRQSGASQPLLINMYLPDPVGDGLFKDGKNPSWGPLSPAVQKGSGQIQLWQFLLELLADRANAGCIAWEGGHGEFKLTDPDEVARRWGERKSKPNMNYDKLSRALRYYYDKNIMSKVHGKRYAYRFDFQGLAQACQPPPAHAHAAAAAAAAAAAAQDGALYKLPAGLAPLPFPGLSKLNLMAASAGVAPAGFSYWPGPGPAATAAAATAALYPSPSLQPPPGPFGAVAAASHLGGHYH
Summary of the method: (§1)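 Binding signal is given per hexamer as its read frequency for a factor divided by its frequency in the tag-only sample. GST-fused human transcription factors were expressed in yeast, captured on glutathione beads, barcoded with DNA and pooled with that sample, then incubated with 200 nmole of a 16-mer random double-stranded DNA library in Tris/NaCl/DTT/glycerol buffer for 30 min at room temperature. The pools were then washed, crosslinked, proximity-ligated, amplified by PCR and sequenced on an Illumina NextSeq500.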

ETV5 = ETV5 (Homo sapiens, UniProt P41161 1-510)
Summary of the method: as §1

SPIC = molecular target: T2, SPIC (Homo sapiens, UniProt Q8N5J4 1-248)
T2 sequence: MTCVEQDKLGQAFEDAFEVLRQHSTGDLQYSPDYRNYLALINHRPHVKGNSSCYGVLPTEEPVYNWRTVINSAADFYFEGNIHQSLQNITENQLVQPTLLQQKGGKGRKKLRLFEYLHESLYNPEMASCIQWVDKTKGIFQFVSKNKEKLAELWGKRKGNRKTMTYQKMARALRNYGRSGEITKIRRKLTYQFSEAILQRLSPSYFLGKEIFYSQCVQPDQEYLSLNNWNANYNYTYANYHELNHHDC
Summary of the method: as §1

ELF4 = ELF4 (Homo sapiens, UniProt Q99607 1-663)
Summary of the method: as §1

ELK4 = molecular target: T3, ELK4 (Homo sapiens, UniProt P28324-2 1-405)
T3 sequence: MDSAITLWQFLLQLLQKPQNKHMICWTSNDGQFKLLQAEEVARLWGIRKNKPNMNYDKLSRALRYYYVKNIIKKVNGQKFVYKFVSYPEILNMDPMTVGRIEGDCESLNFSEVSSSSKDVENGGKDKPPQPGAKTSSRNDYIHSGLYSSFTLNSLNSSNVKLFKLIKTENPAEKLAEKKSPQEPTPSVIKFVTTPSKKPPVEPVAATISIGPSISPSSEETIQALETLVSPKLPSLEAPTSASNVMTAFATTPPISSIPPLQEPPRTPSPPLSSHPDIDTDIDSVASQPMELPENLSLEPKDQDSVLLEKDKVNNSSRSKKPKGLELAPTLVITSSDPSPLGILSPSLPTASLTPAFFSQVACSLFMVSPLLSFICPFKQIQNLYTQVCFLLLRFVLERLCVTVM
Summary of the method: as §1

ETV2 = molecular target: T4, ETV2 (Homo sapiens, UniProt O00321 1-342)
T4 sequence: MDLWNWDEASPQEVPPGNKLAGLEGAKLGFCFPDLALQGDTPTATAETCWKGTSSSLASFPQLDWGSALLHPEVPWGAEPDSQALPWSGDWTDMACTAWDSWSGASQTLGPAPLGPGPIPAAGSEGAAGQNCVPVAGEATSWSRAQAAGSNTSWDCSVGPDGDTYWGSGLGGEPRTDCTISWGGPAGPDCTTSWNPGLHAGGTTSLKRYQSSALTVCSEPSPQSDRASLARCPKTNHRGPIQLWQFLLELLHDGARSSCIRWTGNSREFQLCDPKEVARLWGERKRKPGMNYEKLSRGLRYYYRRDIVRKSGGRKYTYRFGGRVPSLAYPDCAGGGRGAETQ
Summary of the method: as §1

ELF3 = molecular target: T5, ELF3 (Homo sapiens, UniProt P78545 1-371)
T5 sequence: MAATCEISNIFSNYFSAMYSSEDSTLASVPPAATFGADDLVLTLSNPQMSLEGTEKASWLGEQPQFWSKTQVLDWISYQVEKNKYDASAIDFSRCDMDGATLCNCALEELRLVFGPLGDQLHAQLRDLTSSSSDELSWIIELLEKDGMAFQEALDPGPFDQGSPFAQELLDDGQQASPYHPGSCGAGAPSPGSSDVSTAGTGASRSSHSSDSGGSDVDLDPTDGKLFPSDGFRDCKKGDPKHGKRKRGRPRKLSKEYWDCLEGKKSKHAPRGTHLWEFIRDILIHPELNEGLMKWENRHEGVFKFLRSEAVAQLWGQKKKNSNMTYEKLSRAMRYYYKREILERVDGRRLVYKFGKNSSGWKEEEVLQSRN
Summary of the method: as §1

ETV1 = ETV1 (Homo sapiens, UniProt P50549 1-477)
Summary of the method: as §1

ERF = molecular target: T6, ERF (Homo sapiens, UniProt P50548 1-548)
T6 sequence: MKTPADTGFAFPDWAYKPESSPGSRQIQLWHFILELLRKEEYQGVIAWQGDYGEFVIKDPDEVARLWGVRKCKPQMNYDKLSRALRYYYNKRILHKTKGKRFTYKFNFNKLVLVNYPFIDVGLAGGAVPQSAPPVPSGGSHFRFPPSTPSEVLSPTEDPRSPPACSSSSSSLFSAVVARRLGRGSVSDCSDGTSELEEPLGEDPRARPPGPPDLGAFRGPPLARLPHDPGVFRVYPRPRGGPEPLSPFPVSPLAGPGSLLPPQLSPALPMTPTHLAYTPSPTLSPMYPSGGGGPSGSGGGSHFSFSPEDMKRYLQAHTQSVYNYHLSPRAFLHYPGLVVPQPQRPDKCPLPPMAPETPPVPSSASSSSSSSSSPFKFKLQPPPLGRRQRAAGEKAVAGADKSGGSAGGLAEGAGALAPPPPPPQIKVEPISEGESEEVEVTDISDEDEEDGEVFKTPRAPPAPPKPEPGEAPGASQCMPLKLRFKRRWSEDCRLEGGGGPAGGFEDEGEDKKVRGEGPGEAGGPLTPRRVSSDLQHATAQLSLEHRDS
Summary of the method: as §1

ETV3L = molecular target: T7, ETV3L (Homo sapiens, UniProt Q6ZN32 1-361)
T7 sequence: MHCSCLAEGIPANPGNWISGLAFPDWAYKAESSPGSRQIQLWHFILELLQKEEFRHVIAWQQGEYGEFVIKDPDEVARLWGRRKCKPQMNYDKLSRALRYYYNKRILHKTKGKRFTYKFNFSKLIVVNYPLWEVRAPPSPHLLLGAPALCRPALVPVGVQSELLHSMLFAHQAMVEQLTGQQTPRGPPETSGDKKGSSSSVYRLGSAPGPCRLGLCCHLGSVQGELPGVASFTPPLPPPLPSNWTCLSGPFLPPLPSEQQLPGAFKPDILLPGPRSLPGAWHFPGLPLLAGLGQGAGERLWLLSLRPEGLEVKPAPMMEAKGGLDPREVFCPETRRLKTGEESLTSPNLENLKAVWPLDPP
Summary of the method: as §1

ETS2 = molecular target: T8, ETS2 (Homo sapiens, UniProt P15036 1-469)
T8 sequence: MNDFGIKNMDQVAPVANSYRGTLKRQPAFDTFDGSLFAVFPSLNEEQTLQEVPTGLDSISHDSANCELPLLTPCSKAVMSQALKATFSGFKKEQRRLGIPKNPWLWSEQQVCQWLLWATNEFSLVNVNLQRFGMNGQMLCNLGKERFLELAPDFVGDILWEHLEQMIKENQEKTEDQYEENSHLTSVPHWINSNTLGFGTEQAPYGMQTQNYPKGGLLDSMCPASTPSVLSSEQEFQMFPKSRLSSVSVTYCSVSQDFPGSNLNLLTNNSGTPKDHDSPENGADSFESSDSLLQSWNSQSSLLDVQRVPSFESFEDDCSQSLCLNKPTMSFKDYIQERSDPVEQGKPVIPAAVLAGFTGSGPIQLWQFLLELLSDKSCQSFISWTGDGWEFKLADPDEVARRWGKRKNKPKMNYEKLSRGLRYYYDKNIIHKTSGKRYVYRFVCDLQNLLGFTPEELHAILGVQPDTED
Summary of the method: as §1

SPDEF = molecular target: T9, SPDEF (Homo sapiens, UniProt O95238 1-335)
T9 sequence: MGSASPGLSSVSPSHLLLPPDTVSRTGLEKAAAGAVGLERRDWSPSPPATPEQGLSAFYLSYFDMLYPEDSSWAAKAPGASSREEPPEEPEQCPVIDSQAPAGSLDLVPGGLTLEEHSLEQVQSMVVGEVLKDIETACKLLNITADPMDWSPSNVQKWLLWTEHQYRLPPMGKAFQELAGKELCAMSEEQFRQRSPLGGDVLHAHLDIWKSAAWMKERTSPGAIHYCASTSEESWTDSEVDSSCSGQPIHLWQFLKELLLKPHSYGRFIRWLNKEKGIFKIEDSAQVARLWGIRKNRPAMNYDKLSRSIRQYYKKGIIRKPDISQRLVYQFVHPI
Summary of the method: as §1

ETV7 = molecular target: T10, ETV7 (Homo sapiens, UniProt Q9Y603 1-341)
T10 sequence: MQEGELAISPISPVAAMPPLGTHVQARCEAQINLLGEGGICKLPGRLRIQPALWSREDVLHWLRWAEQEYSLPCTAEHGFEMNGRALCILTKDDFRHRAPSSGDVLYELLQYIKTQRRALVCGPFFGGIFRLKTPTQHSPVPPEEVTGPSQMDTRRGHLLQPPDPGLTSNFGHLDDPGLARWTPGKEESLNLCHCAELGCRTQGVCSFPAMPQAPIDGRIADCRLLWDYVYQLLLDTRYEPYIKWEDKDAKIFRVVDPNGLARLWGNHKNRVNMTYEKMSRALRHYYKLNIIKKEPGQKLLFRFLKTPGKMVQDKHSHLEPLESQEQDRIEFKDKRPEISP
Summary of the method: as §1

ELF5 = molecular target: T11, ELF5 (Homo sapiens, UniProt Q9UKW6-2 1-255)
T11 sequence: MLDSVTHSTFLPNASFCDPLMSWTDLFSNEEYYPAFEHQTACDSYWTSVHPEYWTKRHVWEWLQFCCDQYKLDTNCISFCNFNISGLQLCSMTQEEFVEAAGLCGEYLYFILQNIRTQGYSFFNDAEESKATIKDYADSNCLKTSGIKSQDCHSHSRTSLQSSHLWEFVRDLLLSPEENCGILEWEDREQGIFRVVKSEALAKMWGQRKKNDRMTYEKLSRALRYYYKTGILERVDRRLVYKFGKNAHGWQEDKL
Summary of the method: as §1

ETV3 = molecular target: T12, ETV3 (Homo sapiens, UniProt P41162-2 1-143)
T12 sequence: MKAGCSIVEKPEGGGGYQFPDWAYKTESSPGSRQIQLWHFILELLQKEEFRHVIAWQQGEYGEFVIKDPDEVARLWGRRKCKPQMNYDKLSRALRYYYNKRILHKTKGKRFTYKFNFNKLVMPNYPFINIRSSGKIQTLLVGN
Summary of the method: as §1

ETV6 = ETV6 (Homo sapiens, UniProt P41212 1-452)
Summary of the method: as §1

ELF4, sequence (Q99607 whole entry): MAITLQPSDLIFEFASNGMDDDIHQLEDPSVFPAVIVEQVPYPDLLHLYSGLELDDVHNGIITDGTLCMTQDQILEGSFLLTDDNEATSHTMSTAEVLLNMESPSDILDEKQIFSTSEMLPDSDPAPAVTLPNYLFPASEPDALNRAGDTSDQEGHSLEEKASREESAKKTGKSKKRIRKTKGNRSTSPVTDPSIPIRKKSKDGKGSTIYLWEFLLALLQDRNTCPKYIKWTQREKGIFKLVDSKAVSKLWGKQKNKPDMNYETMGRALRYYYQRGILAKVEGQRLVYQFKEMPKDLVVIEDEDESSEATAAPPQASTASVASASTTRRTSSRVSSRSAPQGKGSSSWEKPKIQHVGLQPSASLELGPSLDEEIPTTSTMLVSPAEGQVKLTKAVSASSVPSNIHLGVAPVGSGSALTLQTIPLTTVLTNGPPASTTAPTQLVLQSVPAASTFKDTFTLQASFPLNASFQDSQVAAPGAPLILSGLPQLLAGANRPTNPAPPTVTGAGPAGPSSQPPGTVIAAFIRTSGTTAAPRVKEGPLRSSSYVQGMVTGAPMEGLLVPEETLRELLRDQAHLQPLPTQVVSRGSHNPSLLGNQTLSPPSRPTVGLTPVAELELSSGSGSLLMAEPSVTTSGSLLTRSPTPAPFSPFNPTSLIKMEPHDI
ETV5, sequence (P41161 whole entry): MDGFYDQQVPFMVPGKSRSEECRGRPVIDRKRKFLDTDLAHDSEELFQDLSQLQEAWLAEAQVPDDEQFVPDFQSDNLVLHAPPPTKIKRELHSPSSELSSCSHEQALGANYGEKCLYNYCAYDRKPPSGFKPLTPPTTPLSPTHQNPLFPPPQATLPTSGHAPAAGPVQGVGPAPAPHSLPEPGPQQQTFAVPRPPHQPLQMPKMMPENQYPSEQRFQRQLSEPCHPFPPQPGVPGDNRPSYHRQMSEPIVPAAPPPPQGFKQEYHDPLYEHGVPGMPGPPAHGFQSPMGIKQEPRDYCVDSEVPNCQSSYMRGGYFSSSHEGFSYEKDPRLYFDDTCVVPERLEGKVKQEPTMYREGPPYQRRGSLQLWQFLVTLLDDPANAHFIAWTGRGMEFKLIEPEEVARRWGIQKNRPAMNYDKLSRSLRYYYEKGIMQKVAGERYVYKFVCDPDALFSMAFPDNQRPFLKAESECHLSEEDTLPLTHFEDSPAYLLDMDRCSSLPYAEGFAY
ETV1, sequence (P50549 whole entry): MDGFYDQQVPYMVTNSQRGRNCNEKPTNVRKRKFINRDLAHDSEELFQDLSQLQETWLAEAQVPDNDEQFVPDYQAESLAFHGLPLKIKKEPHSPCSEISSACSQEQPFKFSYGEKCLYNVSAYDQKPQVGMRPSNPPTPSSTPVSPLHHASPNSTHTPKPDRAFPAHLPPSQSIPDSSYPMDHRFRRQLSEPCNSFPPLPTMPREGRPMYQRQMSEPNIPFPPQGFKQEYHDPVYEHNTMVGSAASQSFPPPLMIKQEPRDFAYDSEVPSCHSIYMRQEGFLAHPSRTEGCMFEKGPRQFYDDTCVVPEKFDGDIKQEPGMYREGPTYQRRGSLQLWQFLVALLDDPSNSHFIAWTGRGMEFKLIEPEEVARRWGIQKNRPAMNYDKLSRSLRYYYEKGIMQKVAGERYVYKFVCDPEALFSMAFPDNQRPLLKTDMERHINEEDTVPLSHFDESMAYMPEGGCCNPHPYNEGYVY
ETV6, sequence (P41212 whole entry): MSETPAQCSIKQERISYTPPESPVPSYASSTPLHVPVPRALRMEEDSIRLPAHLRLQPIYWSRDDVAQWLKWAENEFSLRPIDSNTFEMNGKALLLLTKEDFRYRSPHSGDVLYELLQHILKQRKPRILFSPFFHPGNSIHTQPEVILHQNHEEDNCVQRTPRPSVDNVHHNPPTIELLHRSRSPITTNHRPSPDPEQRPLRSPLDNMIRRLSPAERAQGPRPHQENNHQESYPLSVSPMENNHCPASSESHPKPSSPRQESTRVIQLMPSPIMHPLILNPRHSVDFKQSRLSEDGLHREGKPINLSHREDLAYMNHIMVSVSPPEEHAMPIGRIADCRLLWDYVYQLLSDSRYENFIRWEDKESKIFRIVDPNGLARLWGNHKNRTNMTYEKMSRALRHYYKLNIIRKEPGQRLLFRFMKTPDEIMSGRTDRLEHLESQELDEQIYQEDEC

Sequence | binding signal (FEV) | binding signal (ETV5) | binding signal (SPIC) | binding signal (ELF4) | binding signal (ELK4) | binding signal (ETV2) | binding signal (ELF3) | binding signal (ETV1) | binding signal (ERF) | binding signal (ETV3L) | binding signal (ETS2) | binding signal (SPDEF) | binding signal (ETV7) | binding signal (ELF5) | binding signal (ETV3) | binding signal (ETV6)
AGTGTT | 1.02 fold enrichment (6-mer frequency, TF over GST control) | 1.06 fold enrichment (6-mer frequency, TF over GST control) | 1.18 fold enrichment (6-mer frequency, TF over GST control) | 1.05 fold enrichment (6-mer frequency, TF over GST control) | 1.08 fold enrichment (6-mer frequency, TF over GST control) | 1.07 fold enrichment (6-mer frequency, TF over GST control) | 1.26 fold enrichment (6-mer frequency, TF over GST control) | 1.06 fold enrichment (6-mer frequency, TF over GST control) | 1.13 fold enrichment (6-mer frequency, TF over GST control) | 1.1 fold enrichment (6-mer frequency, TF over GST control) | 1.1 fold enrichment (6-mer frequency, TF over GST control) | 1.13 fold enrichment (6-mer frequency, TF over GST control) | 1.14 fold enrichment (6-mer frequency, TF over GST control) | 1.3 fold enrichment (6-mer frequency, TF over GST control) | 1.08 fold enrichment (6-mer frequency, TF over GST control) | 1.11 fold enrichment (6-mer frequency, TF over GST control)
CCTGCC | 1.33 fold enrichment (6-mer frequency, TF over GST control) | 1.34 fold enrichment (6-mer frequency, TF over GST control) | 1.28 fold enrichment (6-mer frequency, TF over GST control) | 1.28 fold enrichment (6-mer frequency, TF over GST control) | 1.14 fold enrichment (6-mer frequency, TF over GST control) | 1.26 fold enrichment (6-mer frequency, TF over GST control) | 1.27 fold enrichment (6-mer frequency, TF over GST control) | 1.26 fold enrichment (6-mer frequency, TF over GST control) | 1.3 fold enrichment (6-mer frequency, TF over GST control) | 1.24 fold enrichment (6-mer frequency, TF over GST control) | 1.23 fold enrichment (6-mer frequency, TF over GST control) | 1.31 fold enrichment (6-mer frequency, TF over GST control) | 1.33 fold enrichment (6-mer frequency, TF over GST control) | 1.35 fold enrichment (6-mer frequency, TF over GST control) | 1.28 fold enrichment (6-mer frequency, TF over GST control) | 1.36 fold enrichment (6-mer frequency, TF over GST control)
